TDP1 cell noCPT: qHTS for Inhibitors of human tyrosyl-DNA phosphodiesterase 1 (TDP1): qHTS in cells in absence of CPT | DT40 Tdp1-/- hTDP1 cells, no CPT, ATP luminescence, 48 h | Potency, µM (series often up to 46.2 µM), usual class: inhibitors | 15% of 420,000 active | AID 686978, 2013; note: nearly all actives have a fitted effect of over 55% in size
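Growth of hTDP1-complemented DT40 Tdp1-knockout cells is measured by ATP luminescence after at least 48 hr compound exposure at 37 °C, with DMSO substituting for the 20 nM CPT used in the parallel screen.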
TDP1 cell CPT: growth inhibition of DT40 Tdp1-/-;hTDP1 cells with camptothecin (screen for TDP1 inhibitors) | Potency, µM (doses to about 46.2 µM), most hits filed as inhibitors | AID 686979 | chicken DT40 Tdp1-/-;hTDP1 cells + 20 nM CPT, ATP luminescence, 48 h | 12% of 420,000 active; note: nearly all actives have a fitted effect of over 55% in size
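Cell growth measured by CellTiter-Glo luminescence after a minimum 48 h, 37 C compound exposure with 20 nM CPT in Tdp1-knockout DT40 cells stably expressing hTDP1, seeded 400/well; qHTS titration format.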
TDP1 inh: blocks human tyrosyl-DNA phosphodiesterase 1. Q9NUW8. recombinant TDP1, AlphaScreen DNA substrate cleavage. Potency, µM (doses to about 130 µM), usual class: inhibitors. 0.28% of 350,000 active. AID 485290; note: nearly all actives have a fitted effect of over 40% in size
Target sequence (Q9NUW8 whole entry, looked up): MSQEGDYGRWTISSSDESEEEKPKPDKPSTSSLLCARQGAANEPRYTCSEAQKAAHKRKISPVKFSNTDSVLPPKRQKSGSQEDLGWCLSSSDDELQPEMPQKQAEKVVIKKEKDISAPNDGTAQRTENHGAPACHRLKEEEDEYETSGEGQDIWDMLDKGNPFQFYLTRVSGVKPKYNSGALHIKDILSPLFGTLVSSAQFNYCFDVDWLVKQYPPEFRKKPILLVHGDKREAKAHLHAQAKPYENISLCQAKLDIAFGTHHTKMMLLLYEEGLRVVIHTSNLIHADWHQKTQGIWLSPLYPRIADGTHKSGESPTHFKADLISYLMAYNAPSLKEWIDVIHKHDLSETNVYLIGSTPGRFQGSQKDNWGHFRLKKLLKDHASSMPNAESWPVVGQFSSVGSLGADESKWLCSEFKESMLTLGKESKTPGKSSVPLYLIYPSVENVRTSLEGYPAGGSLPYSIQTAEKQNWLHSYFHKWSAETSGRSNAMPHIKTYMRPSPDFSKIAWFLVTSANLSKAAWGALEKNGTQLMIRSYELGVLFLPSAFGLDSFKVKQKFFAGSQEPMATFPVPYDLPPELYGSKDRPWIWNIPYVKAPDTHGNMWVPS
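Here, a 5' biotin and 3' phosphotyrosine-FITC DNA oligonucleotide reports Tdp1 activity: intact substrate bridges AlphaScreen beads, while cleavage leaves a 3' phosphate and drops signal. All incubations at room temperature.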
TGFb inhibitor: inhibitors of TGF-b signaling | HepG2 CAGA-GFP TGF-b/SMAD3 reporter, GFP fluorescence, 18 h; TGF-beta stimulated, 500 pg/mL final | Potency, µM (highest dose often 46.1 µM), most hits filed as inhibitors | 1.2% of 410,000 active | AID 588855; note: nearly all actives have a fitted effect of over 65% in size
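First, reporter cells (HEPG2 CAGA-GFP) rested 2 h at 37 degrees C. Next, compounds were pinned in and TGF-beta added to 500 pg/mL final. After 18 h, GFP was imaged per cell and summed per well.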
HepG2 viability: HepG2 cytotoxicity, counter-screen for TGF-b inhibitors; HepG2 CAGA-GFP viability, ATP luminescence, 18 h; AID 588856; Potency, µM (top dose mostly 46.1 µM), most hits filed as cytotoxic; 0.76% of 410,000 active
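HepG2 CAGA-GFP cells (1000/well, DMEM with 1% FBS) received compound, then TGF-beta at 500 pg/mL final, and were incubated 18 hours at 37 degrees C. Viability was read by CellTiter-Glo luminescence. Media-only wells were set as complete cell-killing and DMSO as no toxicity.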
IL1B secr inh: inhibitors of inflammasome signaling (IL-1 beta secretion); activity change, % at 57.5 µM; 4.7% of 360,000 active; THP-1 LPS/ATP IL-1B secretion, AlphaLISA, 16 h; stronger effect = lower value; AID 743279; in the data active = activity change below about -50%; inconclusive = mostly about -30% to -49%
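THP-1 cells pretreated 1 hr with compounds (up to 57.5 uM final), then stimulated with LPS (250 ng/mL final) plus ATP (1.25 mM final); secreted IL-1B measured by AlphaLISA after 16 hr, decreased signal indicating inhibition.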
Numbers stand for hits; n = inactive; u = inconclusive; x = not tested or not shown; [ ] = another dose, or the depositor's remark. Hits are enriched below; roughly 19% of the tested compounds scored in any of these assays. Unless noted, calls come from the whole dose curve; as a rule, active = well fitted curve in the direction sought with a large enough effect; inconclusive = small, poorly fitted or top-dose-only effect, or another doubt; inactive = no such curve, though single readings can be large; an effect the other way counts as inactive or inconclusive.

SMILES	TDP1 cell noCPT	TDP1 cell CPT	TDP1 inh	TGFb inhibitor	HepG2 viability	IL1B secr inh
COc1ccccc1Cn1c(C(C)C)nc2ccccc21	u	u	n	u	n	n
COc1cc(C(=S)N2CCCC2)ccc1OS(=O)(=O)c1ccc(NC(C)=O)cc1	u	15µM	n	n	n	n
Cc1noc(C)c1-c1ccc2ncnc(NC3CCCc4ccccc43)c2c1 (stereo not given)	x	x	n	x	x	x
Cn1c(=O)c2c(-c3ccccc3)n(-c3cccc(C#N)c3)cc2n(C)c1=O	23µM	16µM	n	n	n	x
COc1ccc(C(=O)N(C)CCCC2CCCC2)cc1OC1CCN(C(C)=O)CC1	16.4µM	u	n	n	n	n
CC1(C(=O)NC2CCN(Cc3ccccc3)CC2)CCN1Cc1ccc(OC(F)(F)F)cc1 (stereo not given)	u	u	x	u	n	n
COc1ccc(OC)c(C2C(C(=O)c3ccccc3)=C(C)Nc3nc4ccccc4n32)c1 (stereo not given)	u	n	n	u	n	n
COc1ccc(N(C(=O)C(C)C)S(=O)(=O)c2ccc3ccccc3c2)cc1	u	15µM	x	u	n	n
Cn1c2cc(S(C)(=O)=O)sc2c2cnn(Cc3ccccc3F)c(=O)c21	x	x	n	x	x	x
CC(=O)c1ccc(-c2ccc3c4c(ccc3c2)OC(CNC(=O)C(C)N2CCOCC2)C4)s1 (stereo not given)	7.3µM	u	x	x	x	x
O=C1SC(Nc2ccccc2)C(=O)N1c1ccccc1 (stereo not given)	n	n	x	x	x	x
CCN1C(=O)c2ccccc2S(=O)(=O)c2ccc(C(=O)NCc3ccccc3OC)cc21	u	u	n	n	n	x
O=C(CN1CCN(S(=O)(=O)c2ccc(Br)cc2)CC1)N/N=C/c1ccc(Cl)c([N+](=O)[O-])c1	18µM	u	n	n	n	-90
COc1ccc(-c2c[n+]3c(n2-c2c(C)n(C)n(-c4ccccc4)c2=O)CCCCC3)cc1	u	n	n	n	n	n
Cc1cc2cc(CNC(=O)c3ccc(C)c([N+](=O)[O-])c3)ccc2[nH]1	10.3µM	20.6µM	n	n	n	n
CCC1(c2ccccc2)NC(=O)N(CC(=O)Nc2cccc(S(=O)(=O)N3CCCC3)c2)C1=O (stereo not given)	n	u	n	n	n	n
Cc1ccc(N2C(=O)C3C4C=CC(CNC(=S)N5CCN(c6ccccn6)CC5)(O4)C3C2=O)cc1 (stereo not given)	18.4µM	23.1µM	x	u	n	n
CCCC(=O)NC(=S)Nc1c(C)cc(Br)cc1C	16.4µM	u	x	n	n	n
CCCCNC(=S)N(C)/N=C/c1c(F)c(F)c(F)c(F)c1F	u	n	n	n	n	-104.3
O=C(CCCCn1c(=O)c2ccccc2n(Cc2cccc(F)c2)c1=O)NCc1ccc2c(c1)OCO2	23.1µM	u	n	n	n	x
Cc1ccc(-c2nnc(SCC(N)=O)nc2-c2ccc(C)cc2)cc1	u	u	n	n	n	n
CC(C)n1nnnc1C1c2ccccc2C(=O)N1CCCn1ccnc1 (stereo not given)	n	n	x	x	x	n
Cc1ccc(Cl)c(OCC(=O)NCC(c2cccs2)N2CCOCC2)c1 (stereo not given)	u	26µM	x	n	n	u
COC(=O)CC1COc2ccccc2N1C(=O)/C=C/c1ccccc1 (stereo not given)	u	u	x	n	n	n
CNC(=S)N1N=C(c2ccc(C)cc2)CC1c1ccc(OC)c(OC)c1 (stereo not given)	15µM	u	n	n	n	n
SMILES	TDP1 cell noCPT	TDP1 cell CPT	TDP1 inh	TGFb inhibitor	HepG2 viability	IL1B secr inh
COc1ccc(-c2nc(Cn3c(SCc4cccc(F)c4)nc4ccncc43)c(C)o2)cc1OC	u	u	n	n	n	u
Cc1ccc(-c2nc3nc(C)cc(Nc4ccccc4O)n3n2)cc1	x	x	n	n	n	x
CN(Cc1ccccc1)C(=O)c1ccccc1C(=O)OCC(=O)N(Cc1ccccc1)C(C)(C)C	14.6µM	23.1µM	n	u	n	-50.1
COc1ccc(NC(=O)CC2SC(=O)NC2=O)cc1 (stereo not given)	5.8µM	2.3µM	n	n	n	n
CC(C)Cc1nn2c(=O)cc(COC(=O)c3ccc4c(c3)OCO4)nc2s1	n	u	n	u	n	x
CN1c2ccccc2C(C)(C)C12C=Nc1c(ccc3ccccc13)O2 (stereo not given)	n	n	n	u	n	-58
O=C(NCC(=O)N(c1cccc(F)c1)C(C(=O)NC1CCCC1)c1cccnc1)c1ccco1 (stereo not given)	n	n	n	n	n	n
CCOC(=O)c1cccc(NC(=O)C2CCN(S(=O)(=O)c3c(C)noc3/C=C/c3ccc(C)cc3)CC2)c1	11.6µM	20.6µM	n	u	n	x
Cc1cc(OC(=O)c2ccc(C)c(C)c2)c([N+](=O)[O-])c(=O)[nH]1	n	n	n	n	n	n
CCOC(=O)C(C)Oc1cccc2c(=O)n(CC(=O)Nc3ccc4c(c3)OCCO4)ccc12 (stereo not given)	n	n	n	n	n	n
Cn1cccc1C(=O)N1CCC2(CCCN(C(=O)Nc3ccccc3)C2)CC1	n	n	x	x	x	x
O=C(Nc1ccc(-c2cc(C(F)(F)F)nn2-c2ccccc2)cc1)c1cccc(F)c1	5.17µM	u	n	x	n	x
N#Cc1c2c(c(Cl)n3c1nc1ccccc13)CCCC2	0.89µM	0.71µM	x	n	n	x
O=C(c1ccc2c(c1)OCCO2)N1CCN(c2ccccn2)CC1	n	n	n	n	n	n
COc1cc2nc(C#N)nc(N)c2cc1OC	20µM	u	x	x	x	x
CN(CCO)c1cccc2c1S(=O)(=O)N[C@H](Cc1ccccc1)CO2	n	n	x	x	x	n
Cc1nn2c(=O)cc(CN(C)c3ccccc3)nc2s1	n	n	n	n	n	x

From PubChem BioAssay
